# Results published in the supplement of paper PMC8728848.
# Many of the other results were omitted from the sample, so the strongest signals are more common in it than they were.
# Tests used:
# Test in all cases: glycan array binding signal (z-score within array); higher = stronger binding
# Conditions in all cases: glycan notation: IUPAC condensed, linker removed
# [1] = target: Gal(b1-4)GlcNAc(b1-3)Gal(b1-4)GlcNAc(b1-3)Gal(b1-4)GlcNAc(b1-3)Gal(b1-4)GlcNAc(b1-3)Gal(b1-4)GlcNAc(b1-3)Gal(b1-4)GlcNAc(b1-2)Man(a1-3)[Gal(b1-4)GlcNAc(b1-3)Gal(b1-4)GlcNAc(b1-3)Gal(b1-4)GlcNAc(b1-3)Gal(b1-4)GlcNAc(b1-3)Gal(b1-4)GlcNAc(b1-3)Gal(b1-4)GlcNAc(b1-2)Man(a1-6)]Man(b1-4)GlcNAc(b1-4)GlcNAc
# In short: (§1)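 The binding signal is a Z-score computed within each array and averaged over linkers. Arrays of the same protein sequence at different concentrations or buffers were also averaged together. Data originate from 3228 arrays in the Consortium for Functional Glycomics database, kept only where the protein sequence was available.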
# [2] = target: Gal(b1-4)GlcNAc(b1-3)[GlcNAc(b1-6)]Gal(b1-4)GlcNAc
# In short: as §1
# [3] = target: Gal(b1-4)GlcNAc(b1-6)Gal(b1-4)GlcNAc
# In short: as §1
# [4] = target: Gal(b1-4)GlcNAc(b1-6)[Gal(b1-4)GlcNAc(b1-3)]GalNAc
# In short: as §1
# [5] = target: Gal3S(b1-3)GlcNAc
# In short: as §1
# [6] = target: Gal3S(b1-4)Glc
# In short: as §1
# [7] = target: Gal3S(b1-4)GlcNAc6S
# In short: as §1
# [8] = target: Gal6S(b1-4)Glc6S
# In short: as §1
# [9] = target: GalNAc(a1-3)GalNAc(a1-3)Gal(a1-4)Gal(b1-4)GlcNAc
# In short: as §1
# [10] = target: GalNAc(b1-3)Gal(a1-4)Gal(b1-4)GlcNAc(b1-3)Gal(b1-4)Glc
# In short: as §1
# [11] = target: GlcNAc(b1-2)[GlcNAc(b1-4)]Man(a1-3)[GlcNAc(b1-2)Man(a1-6)]Man(b1-4)GlcNAc(b1-4)GlcNAc
# In short: as §1
# [12] = target: GlcNAc(b1-3)Gal
# In short: as §1
# [13] = target: GlcNAc(b1-3)Gal(b1-4)GlcNAc(b1-3)Gal(b1-4)GlcNAc(b1-3)Gal(b1-4)GlcNAc(b1-3)Gal(b1-4)GlcNAc(b1-2)[GlcNAc(b1-3)Gal(b1-4)GlcNAc(b1-3)Gal(b1-4)GlcNAc(b1-3)Gal(b1-4)GlcNAc(b1-3)Gal(b1-4)GlcNAc(b1-6)]Man(a1-6)[GlcNAc(b1-3)Gal(b1-4)GlcNAc(b1-3)Gal(b1-4)GlcNAc(b1-3)Gal(b1-4)GlcNAc(b1-3)Gal(b1-4)GlcNAc(b1-2)Man(a1-3)]Man(b1-4)GlcNAc(b1-4)[Fuc(a1-6)]GlcNAc
# In short: as §1
# [14] = target: Kdn(a2-3)Gal(b1-4)Glc
# In short: as §1
# [15] = target: Man(a1-2)Man(a1-3)[Man(a1-2)Man(a1-6)]Man(a1-6)[Man(a1-2)Man(a1-2)Man(a1-3)]Man
# In short: as §1
# [16] = target: Man(a1-2)Man(a1-6)[Man(a1-3)]Man(a1-6)[Man(a1-2)Man(a1-2)Man(a1-3)]Man(b1-4)GlcNAc(b1-4)GlcNAc
# In short: as §1
# [17] = target: Man(a1-3)[Man(a1-6)]Man(a1-6)[Man(a1-2)Man(a1-3)]Man(b1-4)GlcNAc(b1-4)GlcNAc
# In short: as §1
# [18] = target: Neu5Ac(a2-3)Gal(b1-3)GlcNAc(b1-3)Gal(b1-4)GlcNAc
# In short: as §1
# [19] = target: Neu5Ac(a2-3)Gal(b1-4)GlcNAc(b1-3)Gal(b1-4)GlcNAc(b1-3)Gal(b1-4)GlcNAc
# In short: as §1
# [20] = target: Neu5Ac(a2-3)Gal(b1-4)GlcNAc(b1-3)GalNAc
# In short: as §1
# [21] = target: Neu5Ac(a2-3)[GalNAc(b1-4)]Gal(b1-4)Glc
# In short: as §1
# [22] = target: Neu5Ac(a2-6)Gal(b1-4)GlcNAc(b1-2)Man(a1-3)[GlcNAc(b1-2)Man(b1-4)GlcNAc(b1-2)Man(a1-6)]Man(b1-4)GlcNAc(b1-4)GlcNAc
# In short: as §1
# [23] = target: Neu5Ac(a2-6)Gal(b1-4)GlcNAc(b1-2)Man(a1-3)[Neu5Ac(a2-3)Gal(b1-4)GlcNAc(b1-2)Man(a1-6)]Man(b1-4)GlcNAc(b1-4)GlcNAc
# In short: as §1
# [24] = target: Neu5Ac(a2-6)Gal(b1-4)GlcNAc(b1-2)Man(a1-6)[GlcNAc(b1-2)Man(a1-3)]Man(b1-4)GlcNAc(b1-4)GlcNAc
# In short: as §1
# [25] = target: Neu5Ac(a2-6)Gal(b1-4)GlcNAc(b1-3)Gal(b1-4)GlcNAc(b1-2)Man(a1-3)[Neu5Ac(a2-6)Gal(b1-4)GlcNAc(b1-3)Gal(b1-4)GlcNAc(b1-2)Man(a1-6)]GalNAc
# In short: as §1
# [26] = target: Neu5Ac(a2-6)GalNAc(b1-4)GlcNAc6S
# In short: as §1
# [27] = target: Neu5Ac(a2-6)GlcNAc(b1-4)GlcNAc(b1-4)GlcNAc
# In short: as §1
# [28] = target: Neu5Gc(a2-8)Neu5Gc(a2-3)Gal(b1-4)GlcNAc(b1-3)Gal(b1-4)GlcNAc
# In short: as §1
binder,measurement,setting,value
"Gal 9 (Homo sapiens), O00182 (protein) MAFSGSQAPYLSPAVPFSGTIQGGLQDGLQITVNGTVLSSSGTRFAVNFQTGFSGNDIAFHFNPRFEDGGYVVCNTRQNGSWGPEERKTHMPFQKGMPFDLCFLVQSSDFKVMVNGILFVQYFHRVPFHRVDTISVNGSVQLSYISFQNPRTVPVQPAFSTVPFSQPVCFPPRPRGRRQKPPGVWPANPAPITQTVIHTVQSAPGQMFSTPAIPPMMYPHPAYPMPFITTILGGLYPSKSILLSGTVLPSAQRFHINLCSGNHIAFHLNPRFDENAVVRNTQIDNSWGSEERSLPRKMPFVRGQSFSVWILCEAHCLKVAVDGQHLFEYYHRLRNLPTINRLEVGGDIQLTHVQT",glycan array binding signal (z-score),[1],9.39
same,glycan array binding signal (z-score),[2],0.555
same,glycan array binding signal (z-score),[3],-0.17
same,glycan array binding signal (z-score),[4],-0.275
same,glycan array binding signal (z-score),[5],0.996
same,glycan array binding signal (z-score),[6],-0.132
same,glycan array binding signal (z-score),[7],4.06
same,glycan array binding signal (z-score),[8],-0.299
same,glycan array binding signal (z-score),[9],0.672
same,glycan array binding signal (z-score),[10],-0.036
same,glycan array binding signal (z-score),[11],-0.323
same,glycan array binding signal (z-score),[12],-0.323
same,glycan array binding signal (z-score),[13],2.32
same,glycan array binding signal (z-score),[14],-0.315
same,glycan array binding signal (z-score),[15],-0.311
same,glycan array binding signal (z-score),[16],-0.321
same,glycan array binding signal (z-score),[17],-0.263
same,glycan array binding signal (z-score),[18],0.431
same,glycan array binding signal (z-score),[19],0.554
same,glycan array binding signal (z-score),[20],-0.265
same,glycan array binding signal (z-score),[21],-0.302
same,glycan array binding signal (z-score),[22],0.913
same,glycan array binding signal (z-score),[23],-0.259
same,glycan array binding signal (z-score),[24],-0.323
same,glycan array binding signal (z-score),[25],5.41
same,glycan array binding signal (z-score),[26],-0.291
same,glycan array binding signal (z-score),[27],-0.318
same,glycan array binding signal (z-score),[28],-0.282
